The list shows a part of the results. A number with no mark means an inactive call. Activity calls are given as the source filed them.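 Rule for the calls: active = inhibition above the mean of test compounds lying between the control limits plus 3 SD of those (cut at about 14% in these data); inactive = the rest.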
molecular target: Fibrinogen beta chain (Homo sapiens) (UniProt P02675); test: fibrin DD(E) probe displacement, second cyclic peptide – biochemical, fluorescence polarization, human fibrin, counter-screen for fibrin DD(E)-Tn6 binding project, confirmation (AID 720621); conditions: TRITC-Tn6 fluorescence polarization displacement, at 8.3 µM, active compounds read high, 0% = median of compound wells, not DMSO;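 note: 0% = median of compound wells and 100% = wells with Aha-Tn7 blocking peptide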
Sequence (P02675 whole entry, looked up): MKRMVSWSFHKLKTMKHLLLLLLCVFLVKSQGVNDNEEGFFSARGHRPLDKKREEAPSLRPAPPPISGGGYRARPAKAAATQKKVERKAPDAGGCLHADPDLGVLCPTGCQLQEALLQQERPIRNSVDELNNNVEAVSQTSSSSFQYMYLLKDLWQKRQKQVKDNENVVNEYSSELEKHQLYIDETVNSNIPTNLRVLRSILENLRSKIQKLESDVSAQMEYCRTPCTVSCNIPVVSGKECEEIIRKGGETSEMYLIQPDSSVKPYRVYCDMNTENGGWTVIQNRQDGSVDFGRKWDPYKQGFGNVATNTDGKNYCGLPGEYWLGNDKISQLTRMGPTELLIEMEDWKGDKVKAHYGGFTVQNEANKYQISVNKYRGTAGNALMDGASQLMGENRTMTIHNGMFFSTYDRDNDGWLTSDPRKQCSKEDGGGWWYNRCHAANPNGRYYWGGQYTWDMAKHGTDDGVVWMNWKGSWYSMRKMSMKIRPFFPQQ

| Compound | inhibition |
| --- | --- |
| Cc1ccc(-c2nn(-c3ccccc3)cc2/C=C/C(=O)Nc2cccc(S(N)(=O)=O)c2)cc1 | 9.5% |
| Cc1nnsc1S(=O)(=O)Cc1ccccc1Cl | -7.19% |
| Cc1ccc(-c2nc(C)sc2CC(=O)O)cc1 | 1.12% |
| Cc1cc2nc3c(=O)[nH]c(=O)nc-3n(C[C@H](O)[C@H](O)[C@H](O)CO)c2cc1C | 53.3% (active) |
| COc1ccc(Nc2nc(-c3cccnc3)nc3ccccc23)cn1 | 1.38% |
| CCc1cc(-c2nnc(SCC(=O)NC3CC3)n2C)cs1 | 0.11% |
| CCc1ccccc1NC(=S)Nc1cc(OC)c(NC(=O)C(C)C)cc1OC | 2.55% |
| CCC1C(=O)NCCN1C(=O)c1ccc2nc(Cc3ccc(OC)cc3)oc2c1 (stereo unspecified) | -2.38% |
| Cc1ccc(NC(=O)CN2CCc3ccccc3C2)cc1 | -3.5% |
| O=C(Nc1cccc(-c2nc3ccccc3[nH]2)c1)c1ccc(C(=O)Nc2cccc(-c3nc4ccccc4[nH]3)c2)cc1 | 4.67% |
| COc1cc(NC(=O)c2ccc(CNc3c(N4CCCC4)c(=O)c3=O)cc2)cc(OC)c1OC | -3.04% |
| CCOC(=O)N1CCN(Cc2nc(N)nc(Nc3ccc(C)cc3)n2)CC1 | -2.92% |
| Cc1cc2cc(CNC(=O)c3ccc(S(=O)(=O)N4CCOCC4)cc3)ccc2[nH]1 | -5.66% |
| O=C(CCl)NNc1cccc(Cl)n1 | -4.59% |
| Cc1nn(C)cc1N1C(=O)c2cccc3c(N)ccc(c23)C1=O | 12.5% |
| CCOCC(=O)NCc1ccc2c(c1)cc(C)n2C | 3.45% |
| Cc1cc2ccccc2n1CCNC(=O)COc1ccc2ccccc2c1 | 4.66% |
| COc1ccc(Nc2nc(-c3ccccc3)cs2)cc1 | 3.89% |
| CN1c2ccc(C=O)c3c(C=O)ccc(c23)N(C)C1(C)C | 1.94% |
| CONc1nc2nonc2nc1NOC | 0.1% |
| Oc1ccc(N=Cc2sc3ccccc3c2Cl)cc1 | -3.72% |
| Cc1cc(C)c2nc(NC(=O)C3CCCO3)sc2c1 (stereo unspecified) | 9.86% |
| COc1ccc(N2C(=O)NC(NS(=O)(=O)c3ccc(Cl)cc3)(C(F)(F)F)C2=O)cc1 (stereo unspecified) | 9.3% |
| O=C(NCCNc1ccccc1[N+](=O)[O-])c1ccccc1F | 1.36% |
| O=c1cc(Cn2nnc(-c3ccc(Cl)cc3)n2)nc2sccn12 | 0.44% |
| O=c1[nH]n(-c2ccc([N+](=O)[O-])cc2)c(=O)c2ccccc12 | -1.25% |
